# Bioassay records from PubChem BioAssay.
# An excerpt weighted towards active compounds, which were near 12% of everything screened.
# VP16 counter: VP16 counterscreen qHTS for inhibitors of ROR gamma transcriptional activity; Drosophila S2 Gal4-VP16 UAS-luciferase, luminescence, 20 h; Potency, µM (highest dose often 53.6 µM), for inactives: at the highest dose activity, negative = inhibition, most hits filed as inhibitors; hit rate 3.5% among 310,000;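 also: Gal4-VP16 expression switched on by copper sulfate through the metallothionein promoter; nearly all actives have a fitted effect of over 50% in size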
# Sfp PPTase inh: qHTS Assay for Inhibitors of Bacillus subtilis Sfp phosphopantetheinyl transferase (PPTase). Biochemical Sfp PPTase activity, qHTS. 4'-phosphopantetheinyl transferase ffp (Bacillus subtilis), Q9F4F7. Potency, µM, inactives show largest response in the series, negative = inhibition, usual class: inhibitors. hit rate 3.5% among 310,000;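 also: the enzyme is Sfp with the accession as filed and its product quenches rhodamine fluorescence; 0% = enzyme reaction without inhibitor and -100% = no enzyme wells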
#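 Fluorescence-quenching assay: 15 nM Sfp-PPTase preincubated 15 min at room temperature with compound, then 5 uM rhodamine-CoA and 12.5 uM BHQ-2-labelled YbbR peptide added. Fluorescence (ex 525/em 598 nm) read at start and after 30 min; difference gives rate.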
# RORgamma inh: qHTS for inhibitors of ROR gamma transcriptional activity | Drosophila S2 Gal4-RORgamma UAS-luciferase reporter, 20 h | Potency, µM (series often up to 53.6 µM), inactives show at the top dose activity change, negative = inhibition, actives largely listed as inhibitors | hit rate 5.4% among 310,000 | AID 2551, 2010; also: nearly all actives have a fitted effect of over 60% in size
#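 Stable Schneider cell line, Gal4 DNA-binding domain fused to ROR gamma, UAS-luciferase. Cmpd 1 hr RT → CuSO4 700 uM final → 20 hr RT → luciferase reagent 10 min → luminescence.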
# ALDH1A1 inh: qHTS Assay for Inhibitors of Aldehyde Dehydrogenase 1 (ALDH1A1); Purified ALDH1A1, NADH fluorescence, propionaldehyde substrate; Aldehyde dehydrogenase 1A1 (Homo sapiens), P00352; Potency, µM (doses to about 75.3 µM), inactives show at the top dose activity, negative = inhibition, most hits filed as inhibitors; hit rate 7.3% among 220,000; active = well fitted inhibition curve with a large enough effect, not every such curve was filed as active; inconclusive = small, poorly fitted or top-dose-only effect, or another doubt; inactive = no such curve, though single readings can be large or run the other way;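 also: plate controls were no enzyme wells and a reference inhibitor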
# Target sequence (P00352 whole entry, looked up): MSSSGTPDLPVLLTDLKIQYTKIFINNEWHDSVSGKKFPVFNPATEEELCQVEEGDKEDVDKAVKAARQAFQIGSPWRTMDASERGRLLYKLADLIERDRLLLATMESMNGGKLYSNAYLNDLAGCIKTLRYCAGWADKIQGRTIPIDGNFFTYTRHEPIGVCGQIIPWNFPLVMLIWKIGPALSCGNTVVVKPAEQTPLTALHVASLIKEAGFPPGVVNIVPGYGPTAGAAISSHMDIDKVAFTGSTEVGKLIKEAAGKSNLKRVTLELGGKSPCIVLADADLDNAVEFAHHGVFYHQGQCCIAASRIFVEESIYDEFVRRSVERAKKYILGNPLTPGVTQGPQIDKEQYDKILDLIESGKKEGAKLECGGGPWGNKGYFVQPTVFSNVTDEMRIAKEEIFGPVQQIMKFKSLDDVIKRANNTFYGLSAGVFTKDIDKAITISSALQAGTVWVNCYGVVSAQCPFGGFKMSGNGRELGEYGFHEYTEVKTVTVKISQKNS
# PLK1 PBD block: qHTS for Inhibitors of PLK1-PDB (polo-like kinase 1 - polo-box domain): Primary Screen; Plk1 PBD binding of FITC phosphopeptide, fluorescence polarization; hit rate 2.8% among 360,000; Serine/threonine-protein kinase PLK1 (Homo sapiens), P53350; Potency, µM, inactives show max response, negative = inhibition, hits mostly inhibitors; also: series mostly up to about 57 µM; nearly all actives have a fitted effect of over 65% in size
# Starred values were filed as active, the others as inactive; ? = inconclusive; . = not tested or not shown; [ ] = remark or other dose. Unless noted, calls follow the shape of the dose curve; as a rule, active = well fitted curve in the direction sought with a large enough effect; inconclusive = small, poorly fitted or top-dose-only effect, or another doubt; inactive = no such curve, though single readings can be large; an effect the other way counts as inactive or inconclusive. Unless noted, % is scaled to controls: 0 for no effect and ±100 for the full control effect; potency is read from the fitted curve at half-maximal effect.
SMILES,VP16 counter,Sfp PPTase inh,RORgamma inh,ALDH1A1 inh,PLK1 PBD block
O=C(O)c1ccc(N2C(=O)C3ON(c4ccccc4)C(c4ccccc4F)C3C2=O)cc1 (configuration not stated),-22%,-17%,-12%,?,-20%
COc1ccc(NC(=O)CC2C(=O)N(c3cccc(C)c3)C(=O)N2C2CCCCC2)cc1 (configuration not stated),0%,?,-3%,-2%,-1%
Cc1cc(C)nc(NS(=O)(=O)c2ccc(NC(=O)c3ccc4c(c3)OCO4)cc2)n1,-1%,3%,?,25µM*,-9%
Cc1ccc(C(=O)O)cc1N1C(=O)c2cccc3c([N+](=O)[O-])ccc(c23)C1=O,6.3µM*,-19%,7.9µM*,.,?
COc1cc(/C=C2\SC(=O)N(CCN)C2=O)ccc1OS(=O)(=O)c1cc(C)ccc1C,?,-51%,?,-3%,-17%
O=C(Cn1c(NCCCO)nc2ccccc21)c1ccc(F)cc1,0%,7%,-15%,.,-3%
Cc1cc(Cl)ccc1Oc1ncc(-c2ccc(Cl)cc2)cn1,-3%,10%,13%,9%,-4%
COC(=O)C1=C(C)N(Cc2ccccc2)[C@]23O[C@](C(=O)OC)(C(=O)N2C1c1ccccc1)C(c1ccccc1)C3C(=O)c1ccccc1 (some centres not stated),9%[10 µM],20%,7%[10 µM],5%[13.5 µM],.
O=C(CNC(=O)c1cccc(Br)c1)N/N=C/c1cccs1,-4%,13%,?,.,-3%
COc1ccccc1OCCNc1nc2c(c(=O)n(C)c(=O)n2C)n1C,-7%,16%,-26%,15%,19µM*
O=S(=O)(Nc1ncccn1)c1ccc(NC(=S)Nc2ccc(Cl)cc2)cc1,-4%,40µM*,?,10µM*,?
CC(=O)Nc1ccccc1OCc1nnc(-c2ccccc2Cl)o1,0%,-5%,-8%,.,-2%
Nc1nc(O)c2ncn([C@H]3CC[C@@H](CO)O3)c2n1,-1%,23%,-14%,4%,.
COc1ccccc1Oc1nc2c(c(=O)n(Cc3ccccc3F)c(=O)n2C)n1C,1%,8.9µM*,2%,8.9µM*,-5%
O=C(N1CCCCC1)N1CCN(C(c2ccccc2)c2ccccc2)CC1,7%,-4%,7%,-12%,-6%
O=C(O)c1cc(-c2c[nH]c3ccccc23)nc2cc3ccccc3cc12,-19%,-8%,5µM*,.,.
CCOC(=O)c1c(NC(=O)COC(=O)Cn2c(C)nc3ccccc32)sc2c1CCCC2,-5%,32µM*,-4%,?,1%
O=C1CCCC2=C1C(c1cn(-c3ccccc3)nc1-c1cccs1)c1c([nH]c(=O)[nH]c1=O)N2 (configuration not stated),0%,-3%,1%[10 µM],8%,24µM*
O=C(Nc1cccc(Cl)c1)c1cccc(Oc2ccc([N+](=O)[O-])cc2Cl)c1,-11%,18%,?,10µM*,-11%
COc1ccc(CCNC(=O)COC(=O)c2ccccn2)cc1,.,.,.,.,3%
COc1ccccc1NC(=S)Nc1cccc(F)c1,-8%,-3%,-15%,-11%,-13%
COc1cccc(N=C2SC(CC(=O)Nc3ccccc3)C(=O)N2Cc2ccccn2)c1 (configuration not stated),2%,?,22%,8.9µM*,-5%
Nc1ccccc1Nc1cc(-c2ccccc2)nn1-c1ccccc1,-19%,-10%,42%,5%,-7%
O=C(c1cc(O)c(O)c([N+](=O)[O-])c1)c1ccccc1F,.,.,.,13µM*,-11%
